Laboratory results: the supplement of paper PMC8728848
About 410 targets per protein were measured; listed, in parts, are those with the strongest signals and a random draw of the rest.

Legend:
Assay in all cases: glycan array binding signal (z-score within array); higher = stronger binding
Details in all cases: glycan notation: IUPAC condensed, linker removed
[1] = molecular target: Fuc(a1-2)Gal(b1-4)GlcNAc(b1-3)Gal(b1-4)GlcNAc
Summary of the method: (§1)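 Negative Z-scores can be read as non-binding. The Z-score is calculated within each array and then averaged across arrays of one protein sequence at different concentrations or buffers and across linkers. Arrays, 3228 in all, were curated from the Consortium for Functional Glycomics database and kept only where the protein sequence was available.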

[2] = molecular target: Fuc(a1-2)Gal(b1-4)GlcNAc(b1-3)Gal(b1-4)GlcNAc(b1-3)Gal(b1-4)GlcNAc
Summary of the method: as §1

[3] = molecular target: Fuc(a1-2)[Gal(a1-3)]Gal
Summary of the method: as §1

[4] = molecular target: Fuc(a1-3)[Gal(b1-4)]GlcNAc(b1-3)Gal(b1-3)[Fuc(a1-4)]GlcNAc
Summary of the method: as §1

[5] = molecular target: Fuc(a1-3)[GalNAc(b1-4)]GlcNAc
Summary of the method: as §1

[6] = molecular target: Gal(a1-3)Gal(b1-4)Glc
Summary of the method: as §1

[7] = molecular target: Gal(a1-3)GalNAc
Summary of the method: as §1

[8] = molecular target: Gal(b1-3)GalNAc(b1-4)[Neu5Ac(a2-3)]Gal(b1-4)Glc
Summary of the method: as §1

[9] = molecular target: Gal(b1-4)GlcNAc(b1-6)GalNAc
Summary of the method: as §1

[10] = molecular target: Gal3S(b1-3)GlcNAc
Summary of the method: as §1

[11] = molecular target: GalNAc(b1-3)Gal(a1-4)Gal(b1-4)GlcNAc
Summary of the method: as §1

[12] = molecular target: GlcNAc(b1-3)Gal(b1-3)GalNAc
Summary of the method: as §1

[13] = molecular target: GlcNAc(b1-3)Gal(b1-4)GlcNAc
Summary of the method: as §1

[14] = molecular target: GlcNAc(b1-3)[GlcNAc(b1-4)][GlcNAc(b1-6)]GlcNAc
Summary of the method: as §1

[15] = molecular target: Kdn(a2-3)Gal(b1-3)GlcNAc
Summary of the method: as §1

[16] = molecular target: Man(a1-2)Man(a1-3)[Man(a1-2)Man(a1-6)]Man
Summary of the method: as §1

[17] = molecular target: Man(a1-2)Man(a1-3)[Man(a1-2)Man(a1-6)]Man(a1-6)[Man(a1-2)Man(a1-2)Man(a1-3)]Man(b1-4)GlcNAc(b1-4)GlcNAc
Summary of the method: as §1

[18] = molecular target: Man(a1-3)[Man(a1-6)]Man(a1-6)[Man(a1-3)]Man(b1-4)GlcNAc(b1-4)GlcNAc
Summary of the method: as §1

[19] = molecular target: Man(a1-3)[Man(a1-6)]Man(b1-4)GlcNAc(b1-4)GlcNAc
Summary of the method: as §1

[20] = molecular target: Neu5Ac(a2-3)Gal(b1-3)GalNAc(b1-4)[Neu5Ac(a2-3)]Gal(b1-4)Glc
Summary of the method: as §1

[21] = molecular target: Neu5Ac(a2-3)[Neu5Ac(a2-6)]GalNAc
Summary of the method: as §1

[22] = molecular target: Neu5Ac(a2-6)GalNAc
Summary of the method: as §1

[23] = molecular target: Neu5Ac(a2-8)Neu5Ac(a2-8)Neu5Ac
Summary of the method: as §1

[24] = molecular target: Neu5Ac(a2-8)Neu5Ac(a2-8)Neu5Ac(a2-3)[GalNAc(b1-4)]Gal(b1-4)Glc
Summary of the method: as §1

[25] = molecular target: Neu5Ac(a2-8)Neu5Ac(a2-8)Neu5Ac(a2-8)Neu5Ac(a2-3)[GalNAc(b1-4)]Gal(b1-4)Glc
Summary of the method: as §1

[26] = molecular target: Neu5Gc(a2-3)Gal(b1-4)GlcNAc
Summary of the method: as §1

B1: SrpA (Streptococcus sanguis) (protein)
chain: SSKSESTVNSQSASSETNRSSTNNGSTSSSSETARVRKRRATDTTPPTITVPSDIIAYRGEEFEFYFEITDDSGQVKNIELSTFGKPLGLNWLEYSEDNFNVPGNATSDNPLRVRVHGTVPLNEPIPADKNRAQFTRTIRAWDAAGNVSSNITFVIKYRAQTDKYNPADPTITYVDRLSSLSPSEKNAVEAAVRAANPQIPAAARITVSANGTVTITYPDSSTDTITANRVVKDLASSRSALT
[1]
  glycan array binding signal (z-score): -0.109
[2]
  glycan array binding signal (z-score): 2.25
[3]
  glycan array binding signal (z-score): 0.762
[4]
  glycan array binding signal (z-score): -0.157
[5]
  glycan array binding signal (z-score): -0.159
[6]
  glycan array binding signal (z-score): 0.291
[7]
  glycan array binding signal (z-score): -0.317
[8]
  glycan array binding signal (z-score): -0.532
[9]
  glycan array binding signal (z-score): -0.04
[10]
  glycan array binding signal (z-score): 0.646
[11]
  glycan array binding signal (z-score): -0.265
[12]
  glycan array binding signal (z-score): 1.6
[13]
  glycan array binding signal (z-score): -0.543
[14]
  glycan array binding signal (z-score): -0.657
[15]
  glycan array binding signal (z-score): 0.272
[16]
  glycan array binding signal (z-score): -0.848
[17]
  glycan array binding signal (z-score): -0.332
[18]
  glycan array binding signal (z-score): 1.57
[19]
  glycan array binding signal (z-score): -0.474
[20]
  glycan array binding signal (z-score): -0.383
[21]
  glycan array binding signal (z-score): -0.566
[22]
  glycan array binding signal (z-score): 5.01
[23]
  glycan array binding signal (z-score): -0.629
[24]
  glycan array binding signal (z-score): -0.901
[25]
  glycan array binding signal (z-score): 2.24
[26]
  glycan array binding signal (z-score): -0.45
